{
  "source": "the OligoGym collection",
  "data": [
    {"molecular_target": "NOMO3", "experiment": "pooled miR-30 sensor sort-seq; sequence = guide strand", "conditions": "shRNA", "values": [
      {"sequence": "TTCACCTTCCTCATTGCCGTTT", "sensor-assay potency score (higher = more potent)": -0.31},
      {"sequence": "TAGAACGCTTGCTCAAACCGGT", "sensor-assay potency score (higher = more potent)": 0.161},
      {"sequence": "TTGTCTTCTGTTTCTTGGCTTG", "sensor-assay potency score (higher = more potent)": -0.491},
      {"sequence": "TATGATGTTTACATCATCGATG", "sensor-assay potency score (higher = more potent)": -0.855},
      {"sequence": "TAACTCATCTACCATCTCCTGC", "sensor-assay potency score (higher = more potent)": -0.337},
      {"sequence": "TTATTTTGTATTTTCCAGGGAG", "sensor-assay potency score (higher = more potent)": 0.546},
      {"sequence": "TGGAACACCATCTCCTTCGGGT", "sensor-assay potency score (higher = more potent)": -0.53},
      {"sequence": "TTTGGTGCAATTTTGATGGTGA", "sensor-assay potency score (higher = more potent)": 0.652},
      {"sequence": "TTGGTGTACAGCTTTATCTCGA", "sensor-assay potency score (higher = more potent)": 0.0866},
      {"sequence": "TGTTGCAACAATGTCAGCCAGC", "sensor-assay potency score (higher = more potent)": -0.925},
      {"sequence": "TTATTCATCTGCTTGACGGTGT", "sensor-assay potency score (higher = more potent)": 0.998},
      {"sequence": "TTGTCTCTTTGCATCTTCTGGG", "sensor-assay potency score (higher = more potent)": -0.0196},
      {"sequence": "TATCTGACCACAGACACTGAAC", "sensor-assay potency score (higher = more potent)": -1.06},
      {"sequence": "TAACAGTGATTTTCTCTCCAGA", "sensor-assay potency score (higher = more potent)": -0.602},
      {"sequence": "TTGATCTCCACGTCCGACTTGA", "sensor-assay potency score (higher = more potent)": 0.49},
      {"sequence": "TAAAGCTTGACCCATAACGTAG", "sensor-assay potency score (higher = more potent)": -0.74}
    ]},
    {"molecular_target": "NOTCH4", "experiment": "pooled miR-30 sensor sort-seq; sequence = guide strand", "conditions": "shRNA", "values": [
      {"sequence": "TAGGGGTACACCATGTCCCTGC", "sensor-assay potency score (higher = more potent)": 0.0292},
      {"sequence": "TATATAGGAAAGAACATCTTAC", "sensor-assay potency score (higher = more potent)": 0.0056},
      {"sequence": "TATCTTCCTCGCATTATCGCAG", "sensor-assay potency score (higher = more potent)": -0.574},
      {"sequence": "TTAGGGTTCTTAAATAGCGATA", "sensor-assay potency score (higher = more potent)": -1.36},
      {"sequence": "TTGAGCAGTTCTGTCCATCGTA", "sensor-assay potency score (higher = more potent)": 0.59},
      {"sequence": "TTTAGGGTTCTTAAATAGCGAT", "sensor-assay potency score (higher = more potent)": -1.06},
      {"sequence": "ATATATAGGAAAGAACATCTTA", "sensor-assay potency score (higher = more potent)": -0.0997},
      {"sequence": "TTCTTGGTTCCAACTTAGGGGT", "sensor-assay potency score (higher = more potent)": -0.898}
    ]}
  ]
}
